Reference: PMC11062922 (Nature Chemical Biology, 2023)
Read-outs that look alike come from different tables or passages of the source.

How the values were obtained:
Design in all cases: species or system human, MV4-11 + K-562 + COLO205 + SK-N-BE2 + OVCAR-8
IRAK3 = settings: read-out: apparent Kd; compound concentrations:100 nM and 1000 nM (sheet 'Samples'); n = 1
STK16 = settings: read-out: apparent Kd; compound concentrations:100 nM and 1000 nM (sheet 'Samples'); n = 1
GSK3A = settings: read-out: apparent Kd, n = 1
GSK3B = settings: read-out: apparent Kd, n = 1
HSP90B1 = settings: read-out: apparent Kd, n = 1
ILK = settings: read-out: apparent Kd; compound concentrations:100 nM and 1000 nM (sheet 'Samples'); n = 1
MERTK = settings: read-out: apparent Kd; compound concentrations:100 nM and 1000 nM (sheet 'Samples'); n = 1
PIK3CD = settings: read-out: apparent Kd; compound concentrations:100 nM and 1000 nM (sheet 'Samples'); n = 1
TAOK3 = settings: read-out: apparent Kd; compound concentrations:100 nM and 1000 nM (sheet 'Samples'); n = 1
JAK2 = settings: read-out: apparent Kd; compound concentrations:100 nM and 1000 nM (sheet 'Samples'); n = 1
HSP90AA1 = settings: read-out: apparent Kd; compound concentrations: 100 nM and 1000 nM (sheet 'Samples'), CATDS: 0.146358991547622; n = 1
HSPE1 = settings: read-out: apparent Kd, n = 1
PGK1 = settings: read-out: apparent Kd; compound concentrations: 100 nM and 1000 nM (sheet 'Samples'), CATDS: 0.56711536004942897; n = 1
PKM = settings: read-out: apparent Kd; compound concentrations: 100 nM and 1000 nM (sheet 'Samples'), CATDS: 0.16665150952337399; n = 1
ICK = settings: read-out: apparent Kd, compound concentrations: 100 nM and 1000 nM (sheet 'Samples'), n = 1
PRKCD = settings: read-out: apparent Kd, compound concentrations: 100 nM and 1000 nM (sheet 'Samples'), n = 1
IARS = settings: read-out: apparent Kd, n = 1
RIOK2 = settings: read-out: apparent Kd; compound concentrations: 100 nM and 1000 nM (sheet 'Samples'), CATDS: 0.52054883723006395; n = 1
NQO2 = settings: read-out: apparent Kd; compound concentrations:100 nM and 1000 nM (sheet 'Samples'); n = 1
TGFBR1 = settings: read-out: apparent Kd; compound concentrations: 100 nM and 1000 nM (sheet 'Samples'), CATDS: 0.31893275464491699; n = 1
PRKCQ = settings: read-out: apparent Kd; compound concentrations: 100 nM and 1000 nM (sheet 'Samples'), CATDS: 0.15135413462946001; n = 1
HCK = settings: read-out: apparent Kd; compound concentrations: 100 nM and 1000 nM (sheet 'Samples'), CATDS: 0.18431163144464899; n = 1
MAPK14 = settings: read-out: apparent Kd; compound concentrations: 100 nM and 1000 nM (sheet 'Samples'), CATDS: 0.18472106160443499; n = 1
MDN1 = settings: read-out: apparent Kd; compound concentrations: 100 nM and 1000 nM (sheet 'Samples'), CATDS: 0.171379045218121; n = 1
RET = settings: read-out: apparent Kd; compound concentrations: 100 nM and 1000 nM (sheet 'Samples'), CATDS: 0.22274296302997099; n = 1
YES1 = settings: read-out: apparent Kd; compound concentrations: 100 nM and 1000 nM (sheet 'Samples'), CATDS: 0.26066512285863302; n = 1
[1] = compound concentrations:100 nM and 1000 nM (sheet 'Samples')

How did the potency estimated from few doses (IRAK3) turn out when COc1cc(C=NNc2ncnc3c2cnn3-c2ccccc2)ccc1O [GW513184X] was run?
Its potency estimated from few doses is 1310 nM.

What about the potency estimated from few doses (STK16) of the same compound?
The potency estimated from few doses was 1950 nM.

Which potency estimated from few doses (GSK3A; [1]) does the source give for COc1cccc(C2=C(Nc3ccc(Cl)c(C(=O)O)c3)C(=O)NC2=O)c1 [SB-390769] here?
Its potency estimated from few doses is 323 nM.

What about the potency estimated from few doses (GSK3B; [1]) of the same compound?
Its potency estimated from few doses is 644 nM.

What does the source list for COC(=O)Nc1nc2cc(Oc3ccc(NC(=O)Nc4cc(C(F)(F)F)ccc4Cl)cc3)ccc2[nH]1.Cl [GW697465A]?
potency estimated from few doses (HSP90B1; [1]): 1220 nM; potency estimated from few doses (ILK): 2220 nM

How did the potency estimated from few doses (GSK3A; [1]) turn out when O=C(Nc1n[nH]c2nc(-c3cccs3)c(Br)cc12)C1CCCC1 [SB-743341] was run?
Its potency estimated from few doses is 529 nM.

And the potency estimated from few doses (GSK3B; [1])?
Its potency estimated from few doses is 1070 nM.

What about the potency estimated from few doses (MERTK) of the same compound?
The potency estimated from few doses was 1720 nM.

With COc1cccc(C2=C(Nc3cc(Cl)c(O)c(Cl)c3)C(=O)NC2=O)c1 [SB-390767] as the compound, how does the potency estimated from few doses (GSK3A; [1]) read?
The potency estimated from few doses was 528 nM.

And the potency estimated from few doses (GSK3B; [1])?
The potency estimated from few doses was 1090 nM.

And the potency estimated from few doses (PIK3CD)?
Its potency estimated from few doses is 191 nM.

What about the potency estimated from few doses (TAOK3) of the same compound?
Its potency estimated from few doses is 1110 nM.

O=C(Nc1cccnc1)c1cc(-c2ccnc(F)c2)ccc1OCc1ccccc1 [GSK2578215] was tested. Which potency estimated from few doses (JAK2) did it give?
The potency estimated from few doses was 322 nM.

How did the potency estimated from few doses (HSP90AA1) turn out when Cn1cc(C2=C(c3ccccc3C(F)(F)F)C(=O)NC2=O)c2ccccc21 [RO0317717-000] was run?
The potency estimated from few doses was 1690 nM.

And the potency estimated from few doses (HSP90B1; compound concentrations: 100 nM and 1000 nM (sheet 'Samples'), CATDS: 0.15036452413929899)?
The potency estimated from few doses was 1530 nM.

What about the potency estimated from few doses (HSPE1; compound concentrations: 100 nM and 1000 nM (sheet 'Samples'), CATDS: 0.26644464467786899) of the same compound?
Its potency estimated from few doses is 337 nM.

What about the potency estimated from few doses (PGK1) of the same compound?
Its potency estimated from few doses is 87.1 nM.

And the potency estimated from few doses (PKM)?
The potency estimated from few doses was 1090 nM.

COc1ccc(C2=C(Nc3cccc(C(=O)O)c3)C(=O)NC2=O)cc1 [SB-390765] was tested. Which potency estimated from few doses (GSK3A; [1]) did it give?
The potency estimated from few doses was 82.8 nM.

Which potency estimated from few doses (GSK3A; compound concentrations: 100 nM and 1000 nM (sheet 'Samples'), CATDS: 0.489076637072761) does the source give for COc1cccc2c1c(C1=C(c3cn(C)c4ccccc34)C(=O)NC1=O)cn2C [RO0317494-000] here?
The potency estimated from few doses was 149 nM.

And the potency estimated from few doses (GSK3B; compound concentrations: 100 nM and 1000 nM (sheet 'Samples'), CATDS: 0.37680240996491099)?
The potency estimated from few doses was 241 nM.

What about the potency estimated from few doses (ICK; CATDS: 0.23248137577465) of the same compound?
The potency estimated from few doses was 912 nM.

What does the source list for O=C(Nc1n[nH]c2nc(-c3ccco3)ccc12)C1CC1 [SB-743899]?
potency estimated from few doses (GSK3A; compound concentrations: 100 nM and 1000 nM (sheet 'Samples'), CATDS: 0.54830406508791196): 1390 nM; potency estimated from few doses (PRKCD; CATDS: 0.45951776162212499): 1990 nM

For O=C(Nc1n[nH]c2nc(-c3cccs3)c(Br)cc12)C1CC1 [SB-735297], which potency estimated from few doses (GSK3A; [1]) is on record?
Its potency estimated from few doses is 1290 nM.

Which results are given for CS(=O)(=O)CCNCc1ccc(-c2ccc3ncnc(Nc4ccc(OCc5ccccc5)c(C(F)(F)F)c4)c3c2)o1.Cl [GW574782A]?
potency estimated from few doses (IARS; compound concentrations: 100 nM and 1000 nM (sheet 'Samples'), CATDS: 0.48101189655770898): 1950 nM; potency estimated from few doses (RIOK2): 1670 nM

With Fc1ccc(-c2c(-c3ccccn3)nc3n2CCS3)cc1 [SKF-104365] as the compound, how does the potency estimated from few doses (HSPE1; [1]) read?
Its potency estimated from few doses is 149 nM.

And the potency estimated from few doses (NQO2)?
Its potency estimated from few doses is 1340 nM.

What about the potency estimated from few doses (TGFBR1) of the same compound?
Its potency estimated from few doses is 537 nM.

How did the potency estimated from few doses (IARS; [1]) turn out when CN1CCN(Cc2ccc(-c3cc4ncnc(Nc5ccc(OCc6cccc(F)c6)c(Cl)c5)c4s3)o2)CC1 [GW784684X] was run?
The potency estimated from few doses was 1610 nM.

For Nc1n[nH]c2nnc(-c3ccccc3)c(-c3ccccc3)c12 [GW554060X], which potency estimated from few doses (GSK3A; [1]) is on record?
The potency estimated from few doses was 424 nM.

And the potency estimated from few doses (GSK3B; [1])?
Its potency estimated from few doses is 833 nM.

Which results are given for Cn1cc(C2=C(c3cn(CCO)c4ccccc34)C(=O)NC2=O)c2ccccc21 [RO0318036-000]?
potency estimated from few doses (GSK3A; compound concentrations: 100 nM and 1000 nM (sheet 'Samples'), CATDS: 0.34431860248680501): 263 nM; potency estimated from few doses (GSK3B; compound concentrations: 100 nM and 1000 nM (sheet 'Samples'), CATDS: 0.35306232464093901): 252 nM; potency estimated from few doses (ICK; CATDS: 0.173475626531951): 1120 nM; potency estimated from few doses (PRKCD; CATDS: 0.14509929843566999): 1970 nM; potency estimated from few doses (PRKCQ): 1700 nM

How did the potency estimated from few doses (HCK) turn out when COc1cc(Nc2nccc(-c3c(-c4cccc(NC(=O)c5c(F)cccc5F)c4)nn4ccccc34)n2)cc(OC)c1OC [GSK323521A] was run?
Its potency estimated from few doses is 1570 nM.

And the potency estimated from few doses (MAPK14)?
The potency estimated from few doses was 1560 nM.

And the potency estimated from few doses (MDN1)?
The potency estimated from few doses was 1860 nM.

And the potency estimated from few doses (RET)?
The potency estimated from few doses was 1070 nM.

And the potency estimated from few doses (YES1)?
The potency estimated from few doses was 812 nM.
